In PubChem BioAssay (EPA / NIEHS):
Inconclusive results are not listed. The source made the active and inactive calls. How the source made its calls: active means hit-call score of the fitted dose curve at least 0.9, where 1 is the maximum; inconclusive means response in the unintended direction; inactive means score below 0.9.

What follows are molecules tested against Bile acid receptor (Homo sapiens) (UniProt Q96RI1) (assay: NVS_NR_hFXR_Antagonist: NovaScreen (NVS) Nuclear Receptor Binding Assay for human Farnesoid X Receptor Antagonism (FXR) (AID 2283350)).
Sequence of Bile acid receptor (Homo sapiens) (Q96RI1 whole entry, looked up): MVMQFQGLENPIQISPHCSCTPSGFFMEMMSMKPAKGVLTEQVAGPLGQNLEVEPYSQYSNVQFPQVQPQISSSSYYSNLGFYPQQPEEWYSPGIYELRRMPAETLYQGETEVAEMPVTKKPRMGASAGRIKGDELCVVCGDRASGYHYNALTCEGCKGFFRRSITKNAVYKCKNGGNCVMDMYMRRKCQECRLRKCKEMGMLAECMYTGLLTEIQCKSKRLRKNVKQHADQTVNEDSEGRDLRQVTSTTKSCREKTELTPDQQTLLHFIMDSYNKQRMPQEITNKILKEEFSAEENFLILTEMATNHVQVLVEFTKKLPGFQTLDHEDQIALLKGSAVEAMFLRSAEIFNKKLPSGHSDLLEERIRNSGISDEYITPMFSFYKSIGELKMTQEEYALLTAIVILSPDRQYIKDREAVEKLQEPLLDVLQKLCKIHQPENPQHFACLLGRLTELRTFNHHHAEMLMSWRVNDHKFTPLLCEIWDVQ
Protocol: NVS_NR_hFXR_Antagonist is a biochemical, single-readout assay that uses extracted gene-proteins in a cell-free assay. Measurements were taken 1 hour after chemical dosing in a 384-well plate.NVS_NR_hFXR_Antagonist is one of one assay component(s) measured or calculated from the NVS_NR_hFXR_Antagonist assay. It is designed to make measurements of fluorescent resonance energy transfer, a form of binding reporter, as detected with fluorescent resonance energy transfer signals by Time-Resolved Fluorescence Resonance Energy Transfer (TR-FRET) technology.Data from the assay component NVS_NR_hFXR_Antagonist was analyzed into 1 assay endpoint. This assay endpoint, NVS_NR_hFXR_Antagonist, was analyzed in the positive analysis fitting direction relative to DMSO as the negative control and baseline of activity. Using a type of binding reporter, loss-of-signal activity can be used to understand changes in the binding as they relate to the gene NR1H4. Furthermore, this assay endpoint can be referred to as a primary readout, because the performed assay has only produced 1 assay endpoint. To generalize the intended target to other relatable targets, this assay endpoint is annotated to the nuclear receptor intended target family, where the subfamily is non-steroidal.
Binding assays used specific radioligands (tritiated, iodinated) with non-radioactive competitive displacement ligands in agonist or antagonist protocols (as indicated) and various reference compounds and inhibitors to titrate specific binding to receptors and transporters. Most enzyme assays (CYPs, kinases, phosphatases, proteases, HDACs) used recombinant protein and specific substrates (fluorescence mostly, some colorimetric and radioactive) and inhibitors, followed by a biochemical separation of substrate and product. All assays for the biochemical HTS were initially run in duplicate at a single concentration (10 uM for CYP450 assays and 25 uM for all others). […] Each assay was run with positive and negative controls, and concurrent controls on every plate. The follow-up (secondary) screen tested active chemical-pairs in concentration series, as well as a few additional assays not tested in the primary screen, some selected negative inactives, and several cases re-run in the concentration series for confirmatory purposes.
With `CNc1cnn(-c2cccc(C(F)(F)F)c2)c(=O)c1Cl` the outcome was “inactive”.
In the case of `CSc1nnc(C(C)(C)C)c(=O)n1N`, the outcome is reported as “inactive”.
`COc1ccc(C(=CC(=O)N2CCOCC2)c2ccc(Cl)cc2)cc1OC` was tested, and the outcome was “inactive”.
For `CCCCOC(=O)c1ccccc1C(=O)O`, the outcome was “inactive”.
`C=C(C)[C@H]1Cc2c(ccc3c2O[C@@H]2COc4cc(OC)c(OC)cc4[C@@H]2C3=O)O1` was tested, and the outcome was “inactive”.
For `CCCSP(=O)(OCC)SCCC`, the outcome was “inactive”.
In the case of `Cc1ccn2nc(S(=O)(=O)Nc3c(F)cccc3F)nc2n1`, the outcome is reported as “inactive”.
In the case of `CC1(C(=O)Nc2ccc(O)c(Cl)c2Cl)CCCCC1`, the outcome is reported as “inactive”.
`CC(COc1ccc(Oc2ccccc2)cc1)Oc1ccccn1` (stereo not given) was tested, and the AC50 was 6.89 µM (active).
For `CCOP(=O)(OCC)Oc1cc(C)nc(C(C)C)n1`, the outcome was “inactive”.
